Measurements taken from PubChem BioAssay (NCATS).
Several values for one entry are separate records, joined by “and”; a condition that tells them apart may be missing. Equal values may be shown once. Results filed as inconclusive are left out. A call without a number means that no potency is given here. Activity calls are given as the source filed them. Unless noted, calls come from the whole dose curve; as a rule, active = well fitted curve in the direction sought with a large enough effect; inconclusive = small, poorly fitted or top-dose-only effect, or another doubt; inactive = no such curve, though single readings can be large; an effect the other way counts as inactive or inconclusive.

Assays:
[1] = Cytotoxicity counterscreen for NFkB agonists and antagonists (AID 624476);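 note: cells exposed to compound for 48 hours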; note: potency is the fitted concentration of half-maximal effect
[2] = qHTS Assay for Identification of Small Molecule Agonists for NFkB Signaling Pathway. (AID 624478);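 note: compounds tested together with TNF alpha at its EC50 of 10 pM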
Method in brief: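 Cells carrying an NFkB response element-driven beta-lactamase gene are co-treated with compound and 10 pM TNF alpha for 5 h, and reporter activity is then read as 460 and 530 nm fluorescence.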

[3] = S16 Schwann cell viability assay (CellTiter-Glo assay) (AID 624031);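 note: native untransfected S16 rat Schwann cells; cellular ATP luminescence as a viability measure; series mostly up to about 58 µM; nearly all actives have a fitted effect of over 70% in size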
Method in brief: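 Following overnight culture in 10% FBS DMEM, parental S16 rat Schwann cells are dosed for 24 h at 37 °C. Viability is read as CellTiter-Glo luminescence and expressed as % activity relative to DMSO (0%) and no-cell wells.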

[4] = S16 Schwann cell PMP22 intronic element firefly luciferase assay (AID 624032); note: series mostly up to about 58 µM; nearly all actives have a fitted effect of over 30% in size
Method in brief: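 Rat S16 Schwann cells stably carrying a PMP22 intronic element-driven Fluc reporter were seeded overnight, then exposed to compounds for 24 h at 37 °C. Luminescence was normalized to PTC124 (positive control) and DMSO (0% activity).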

[5] = S16 Schwann cell PMP22 intronic element beta-lactamase assay (AID 624044; calls by dose curve; note: nearly all actives have a fitted effect of over 15% in size)
Method in brief: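 Rat S16 Schwann cells with beta-Lac driven by a PMP22 intronic element, compound-treated 24 h at 37 °C. LiveBLAzer FRET B/G read: 460 nm normalized to potassium clavulanate vs DMSO; 535 nm FRET as viability; concentration-effect curves classified.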

[6] = biological target: Vitamin D3 receptor (Homo sapiens) (UniProt P11473); assay: qHTS assay for small molecule antagonists of vitamin D receptor signaling (AID 588541; calls by dose curve;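 note: receptor activated by calcitriol during compound treatment; series mostly up to about 77 µM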)
Method in brief: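 VDR-UAS-bla HEK293T cells (2000/well, 2% charcoal-stripped FBS) were treated with titrated compounds plus 1-alpha,25-dihydroxyvitamin D3 (50 nM or 3 nM final) for 16 h at 37 C. CCF4 beta-lactamase fluorescence was read; Hill fits gave IC50.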

[7] = biological target: Vitamin D3 receptor (Homo sapiens) (UniProt P11473); assay: qHTS assay for small molecule agonists of vitamin D receptor signaling (AID 588543; calls by dose curve)
Method in brief: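 Reporter cells (HEK293T, VDR-UAS-bla) were seeded in medium with 2% charcoal-stripped serum and incubated 5 h, then compounds in concentration series were added for 16 h at 37 °C. Stimulation was scaled between DMSO basal and 50 nM 1α,25-dihydroxyvitamin D3.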

[8] = qHTS assay for small molecule agonists of retinoid X receptor alpha signaling (AID 588544; calls by dose curve); settings: HEK293T RXRa-UAS-bla, beta-lactamase reporter, 18 h; 530 nm emission
[9] = biological target: Retinoic acid receptor RXR-alpha (Homo sapiens) (UniProt P19793); assay: as above
[10] = biological target: Thyroid hormone receptor beta (Homo sapiens) (UniProt P10828); assay: qHTS assay for small molecule agonists of thyroid hormone receptor beta signaling (AID 588545; calls by dose curve)
Method in brief: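 Efficacy and EC50 values derive from Hill fits of qHTS titration data, normalized to 10 nM T3 and DMSO-only wells. HEK 293 reporter cells were stimulated for 18 hrs at 37 C, with beta-lactamase activity measured by CCF4 fluorescence.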

[11] = qHTS assay for small molecule antagonists of retinoid X receptor alpha signaling (AID 588546; active = well fitted inhibition curve with a large enough effect in the signal ratio, with a control signal flat, not every such curve was filed as active; the % refers to the signal ratio;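 note: cells stimulated with 9-cis-retinoic acid as agonist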); settings: HEK293T RXRa-UAS-bla, beta-lactamase ratio, antagonist mode; measured here: W530 green channel, cytotoxicity proxy
Method in brief: (§1)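 Beta-lactamase reporter inhibition, read as CCF4 fluorescence ratio (ex 405, em 460/530 nm) after 2 h at RT. HEK293T UAS-bla cells, 2500/well, were stimulated with 9-cis-RA at 500 or 100 nM final alongside test compound for 18 h at 37 C.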

[12] = biological target: Retinoic acid receptor RXR-alpha (Homo sapiens) (UniProt P19793); assay: as above; settings: HEK293T RXRa-UAS-bla, beta-lactamase ratio, antagonist mode
Method in brief: as §1

[13] = biological target: Thyroid hormone receptor beta (Homo sapiens) (UniProt P10828); assay: qHTS assay for small molecule antagonists of thyroid hormone receptor beta signaling (AID 588547; active = well fitted inhibition curve with a large enough effect in the signal ratio, with a control signal flat, not every such curve was filed as active; the % refers to the signal ratio;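 note: cells stimulated with 0.4 nM T3 agonist during compound exposure; series mostly up to about 77 µM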); settings: TR-UAS-bla HEK293, beta-lactamase ratio, antagonist mode, 18 h
Method in brief: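 TR-UAS-bla GripTite HEK293 cells in 2% charcoal/dextran FBS medium were preincubated 4 h at 37 C, given compound (0.59 nM to 92 uM) plus 0.4 nM T3 (final) for 18 h, then CCF4 for 2 h at RT; Hill fit gave IC50.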

[14] = biological target: Voltage-gated inwardly rectifying potassium channel KCNH2 (Homo sapiens) (UniProt Q12809); assay: qHTS Assay for Small Molecule Inhibitors of the Human hERG Channel Activity (AID 588834);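 note: top concentration of the series differs between compounds; lower thallium flux fluorescence means stronger hERG block; nearly all actives have a fitted effect of over 50% in size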
Method in brief: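 hERG-BacMam U2OS, 2000 cells/well; 0.7X FluxOR loading 1 hr RT dark; cpd ~10 min 37 °C; stim buffer; FDSS fluorescence 2 min @ 1 s; AC50 Hill fit.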

[15] = qHTS Assay for Identification of Small Molecule Antagonists for NFkB Signaling Pathway. (AID 624479; calls by dose curve;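 note: pathway stimulated with TNF alpha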; note: potency is the fitted concentration of half-maximal effect)

Sequence of Thyroid hormone receptor beta (Homo sapiens) (P10828 whole entry, looked up): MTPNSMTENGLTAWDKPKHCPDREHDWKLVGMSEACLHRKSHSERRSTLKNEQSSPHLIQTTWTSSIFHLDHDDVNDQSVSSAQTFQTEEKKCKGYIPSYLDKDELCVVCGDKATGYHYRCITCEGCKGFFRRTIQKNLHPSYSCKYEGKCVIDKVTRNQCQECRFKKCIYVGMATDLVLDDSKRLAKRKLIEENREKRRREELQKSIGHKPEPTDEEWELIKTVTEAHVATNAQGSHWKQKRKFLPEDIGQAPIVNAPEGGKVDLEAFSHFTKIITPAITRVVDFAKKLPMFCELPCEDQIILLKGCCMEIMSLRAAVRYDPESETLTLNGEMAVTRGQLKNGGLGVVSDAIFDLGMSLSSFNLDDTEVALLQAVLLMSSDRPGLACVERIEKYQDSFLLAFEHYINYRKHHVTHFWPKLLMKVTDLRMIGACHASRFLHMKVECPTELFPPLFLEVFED
Sequence of Retinoic acid receptor RXR-alpha (Homo sapiens) (P19793 whole entry, looked up): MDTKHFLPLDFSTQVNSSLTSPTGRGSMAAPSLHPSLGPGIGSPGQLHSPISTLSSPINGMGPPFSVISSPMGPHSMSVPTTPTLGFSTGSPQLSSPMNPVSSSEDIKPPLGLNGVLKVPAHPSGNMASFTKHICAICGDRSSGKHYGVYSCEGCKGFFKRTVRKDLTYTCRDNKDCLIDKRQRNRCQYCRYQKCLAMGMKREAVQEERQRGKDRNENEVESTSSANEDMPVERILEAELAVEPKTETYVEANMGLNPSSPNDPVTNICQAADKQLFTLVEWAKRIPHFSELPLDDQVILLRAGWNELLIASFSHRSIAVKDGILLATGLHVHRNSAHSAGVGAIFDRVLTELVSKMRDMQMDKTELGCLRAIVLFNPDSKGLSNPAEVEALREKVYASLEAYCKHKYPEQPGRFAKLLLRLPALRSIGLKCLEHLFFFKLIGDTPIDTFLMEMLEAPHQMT
Sequence of Vitamin D3 receptor (Homo sapiens) (P11473 whole entry, looked up): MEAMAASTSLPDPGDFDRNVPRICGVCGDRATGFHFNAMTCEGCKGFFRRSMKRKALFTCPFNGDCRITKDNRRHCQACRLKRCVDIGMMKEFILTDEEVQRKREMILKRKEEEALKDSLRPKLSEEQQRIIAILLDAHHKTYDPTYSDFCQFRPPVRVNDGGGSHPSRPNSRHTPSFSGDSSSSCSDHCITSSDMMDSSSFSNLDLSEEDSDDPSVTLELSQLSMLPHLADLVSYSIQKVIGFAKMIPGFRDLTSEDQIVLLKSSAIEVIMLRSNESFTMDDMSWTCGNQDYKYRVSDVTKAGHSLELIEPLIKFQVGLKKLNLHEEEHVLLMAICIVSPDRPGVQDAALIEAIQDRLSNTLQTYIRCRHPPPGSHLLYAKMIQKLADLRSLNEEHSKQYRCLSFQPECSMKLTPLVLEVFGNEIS
Sequence of Voltage-gated inwardly rectifying potassium channel KCNH2 (Homo sapiens) (Q12809 whole entry, looked up): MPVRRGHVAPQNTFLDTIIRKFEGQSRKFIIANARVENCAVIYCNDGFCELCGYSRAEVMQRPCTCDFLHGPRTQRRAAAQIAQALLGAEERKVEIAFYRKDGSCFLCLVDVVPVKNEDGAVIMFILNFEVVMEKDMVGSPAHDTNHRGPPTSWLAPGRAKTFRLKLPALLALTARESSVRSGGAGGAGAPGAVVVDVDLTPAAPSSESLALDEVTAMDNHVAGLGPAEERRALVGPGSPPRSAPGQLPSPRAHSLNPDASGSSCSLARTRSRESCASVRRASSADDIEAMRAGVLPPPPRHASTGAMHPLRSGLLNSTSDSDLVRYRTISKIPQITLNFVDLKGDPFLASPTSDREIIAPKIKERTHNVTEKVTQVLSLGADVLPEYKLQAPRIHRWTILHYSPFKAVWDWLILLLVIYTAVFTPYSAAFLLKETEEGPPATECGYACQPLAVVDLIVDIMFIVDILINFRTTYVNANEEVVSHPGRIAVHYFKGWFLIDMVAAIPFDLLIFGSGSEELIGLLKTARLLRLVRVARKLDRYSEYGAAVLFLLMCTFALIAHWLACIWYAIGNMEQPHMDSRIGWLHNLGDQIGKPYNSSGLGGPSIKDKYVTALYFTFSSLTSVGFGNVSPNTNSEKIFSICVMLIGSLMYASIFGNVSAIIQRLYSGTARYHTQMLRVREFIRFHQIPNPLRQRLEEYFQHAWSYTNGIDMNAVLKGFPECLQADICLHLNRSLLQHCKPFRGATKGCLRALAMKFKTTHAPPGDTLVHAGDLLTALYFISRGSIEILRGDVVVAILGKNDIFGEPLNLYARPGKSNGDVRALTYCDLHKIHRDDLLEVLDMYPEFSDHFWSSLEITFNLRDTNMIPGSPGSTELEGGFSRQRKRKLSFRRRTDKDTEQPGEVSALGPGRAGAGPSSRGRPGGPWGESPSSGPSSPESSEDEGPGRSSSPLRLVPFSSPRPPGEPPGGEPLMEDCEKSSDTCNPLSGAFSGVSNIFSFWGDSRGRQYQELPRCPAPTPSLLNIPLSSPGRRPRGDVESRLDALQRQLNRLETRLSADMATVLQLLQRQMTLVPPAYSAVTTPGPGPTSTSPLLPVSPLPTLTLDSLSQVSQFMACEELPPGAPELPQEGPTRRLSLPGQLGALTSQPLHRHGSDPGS

Question: For `CN(C)CCN(C)C(=O)c1ccc(NC(=O)Nc2ccc(-c3nc(N4CCOCC4)c4ccn(CC(F)(F)F)c4n3)cc2)cc1`, which Potency [1] is on record?
Answer: 4.18 µM (active)

Question: And the outcome [2]?
Answer: inactive

Question: Which outcome [3] does the source give for `COc1ccnc(CS(=O)c2nc3ccc(OC(F)F)cc3[nH]2)c1OC` (stereo unspecified) here?
Answer: inactive

Question: And the Potency [4]?
Answer: inactive

Question: And the Potency [5]?
Answer: inactive

Question: Which results are given for `C[C@@H]1C[C@H]2[C@@H]3CCC4=CC(=O)C=C[C@]4(C)[C@@]3(F)[C@@H](O)C[C@]2(C)[C@@]1(O)C(=O)CO`?
Answer: outcome [6]: inactive; outcome [7]: inactive; max response [8]: 10.8% and 0.324%; outcome [9]: inactive; outcome [10]: inactive; max response [11]: 18.8% and -5.96%; max response [12]: -0.0279% (inactive) and -1.12% (inactive); activity change % (negative = inhibition) [13]: 1.08% (inactive) and 5.56% (inactive); Potency [14]: inactive

Question: Which outcome [3] does the source give for `COc1cc2c(cc1OC)CC(=O)N(CCCN(C)C[C@H]1Cc3cc(OC)c(OC)cc31)CC2` here?
Answer: inactive

Question: What about the Potency [4] of the same compound?
Answer: inactive

Question: What about the Potency [1] of the same compound?
Answer: inactive

Question: What about the outcome [2] of the same compound?
Answer: inactive

Question: And the Potency [15]?
Answer: inactive

Question: For `CCNC(=O)c1noc(-c2cc(C(C)C)c(O)cc2O)c1-c1ccc(CN2CCOCC2)cc1`, which Potency [1] is on record?
Answer: inactive

Question: And the outcome [2]?
Answer: inactive

Question: And the Potency [15]?
Answer: 0.0009 µM (active)

Question: For `CCC(=O)N1CCN(c2ccc(-n3c(=O)ccc4cnc5ccc(-c6cnc7ccccc7c6)cc5c43)cc2C(F)(F)F)CC1`, which Potency [1] is on record?
Answer: 13.2 µM (active)

Question: And the outcome [2]?
Answer: inactive

Question: What about the Potency [15] of the same compound?
Answer: 5.3 µM (active)

Question: For `CC(=O)NCCC(=O)N[C@@H](CCC(N)=O)C(=O)N[C@@H](CO)C(=O)N[C@@H](CCC(N)=O)C(=O)N[C@@H](CCC(N)=O)C(=O)N[C@H](C(=O)N[C@@H](Cc1ccccc1)C(=O)N[C@]1(C)CCCCCCC=CCCC[C@@](C)(C(=O)N[C@@H](CCC(N)=O)C(=O)N[C@@H](CC(N)=O)C(N)=O)NC(=O)[C@H](CC(C)C)NC(=O)[C@H](CC(C)C)NC(=O)[C@@H](CCCNC(=N)N)NC(=O)[C@H](Cc2c[nH]c3ccccc23)NC(=O)[C@H](CC(C)C)NC(=O)[C@H](CC(N)=O)NC1=O)[C@H](C)O`, which outcome [2] is on record?
Answer: inactive

Question: With `COC(=O)Nc1ccc(-c2nc(N3CCOCC3)c3cnn(C4CCN(C(=O)OC)CC4)c3n2)cc1` as the compound, how does the outcome [2] read?
Answer: inactive

Question: And the Potency [15]?
Answer: inactive

Question: For `Cc1c(C(=O)Nc2ccc(N3C[C@@H](C)O[C@@H](C)C3)nc2)cccc1-c1ccc(OC(F)(F)F)cc1`, which outcome [2] is on record?
Answer: inactive

Question: For `Cc1cc2c(cc1C1(c3ccc(C(=O)O)cn3)CC1)C(C)(C)CCC2(C)C`, which outcome [2] is on record?
Answer: inactive

Question: For `Cn1cc(-c2ccc3nnc(Sc4ccc5ncccc5c4)n3n2)cn1`, which Potency [1] is on record?
Answer: inactive

Question: And the Potency [15]?
Answer: inactive

Question: For `CC(C)(C)c1[nH]cnc1C=c1[nH]c(=O)c(=Cc2ccccc2)[nH]c1=O`, which outcome [2] is on record?
Answer: inactive

Question: With `NC(=O)c1ccc(N(C(N)=O)c2c(F)cccc2F)nc1-c1ccc(F)cc1F` as the compound, how does the Potency [1] read?
Answer: inactive

Question: And the outcome [2]?
Answer: inactive

Question: And the Potency [15]?
Answer: inactive

Question: Which results are given for `CCCCc1ccc(NS(=O)(=O)c2ccc(C)c(C(=O)N3CCN(c4cccc(C)c4C)CC3)c2)cc1`?
Answer: Potency [1]: 20.9 µM (active); Potency [15]: 16.8 µM (active)

Question: Which Potency [1] does the source give for `COc1cccc(OC)c1-c1cc(C(=O)NC2(C(=O)O)C3CC4CC(C3)CC2C4)nn1-c1ccnc2cc(Cl)ccc12` (stereo unspecified) here?
Answer: 14.8 µM (active)

Question: And the outcome [2]?
Answer: inactive

Question: What about the Potency [15] of the same compound?
Answer: 16.8 µM (active)
